Each structure is given as a SMILES string. Among all 330,000 compounds or so, about 5,800 (1.8%) were called active. No stated cut-off is given here; in the data, active means inhibition mostly above about 38% (no sharp cut-off); inactive means mostly below about 40%. This excerpt belongs to a sample that is enriched for actives.

The text below walks through data of PubChem BioAssay AID485270 (The Scripps Research Institute Molecular Screening Center, 2010).

This test deals with Orexin/Hypocretin receptor type 1 (Homo sapiens) (UniProt O43613). Put plainly: blocks the human orexin 1 receptor (AID 485270).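 Further: 0% = agonist challenge alone and 100% = reference antagonist.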 As to conditions: OX1R-expressing cells, FRET antagonist read-out; at 6.6 µM; hits give high values.
Orexin/Hypocretin receptor type 1 (Homo sapiens), sequence (O43613 whole entry, looked up): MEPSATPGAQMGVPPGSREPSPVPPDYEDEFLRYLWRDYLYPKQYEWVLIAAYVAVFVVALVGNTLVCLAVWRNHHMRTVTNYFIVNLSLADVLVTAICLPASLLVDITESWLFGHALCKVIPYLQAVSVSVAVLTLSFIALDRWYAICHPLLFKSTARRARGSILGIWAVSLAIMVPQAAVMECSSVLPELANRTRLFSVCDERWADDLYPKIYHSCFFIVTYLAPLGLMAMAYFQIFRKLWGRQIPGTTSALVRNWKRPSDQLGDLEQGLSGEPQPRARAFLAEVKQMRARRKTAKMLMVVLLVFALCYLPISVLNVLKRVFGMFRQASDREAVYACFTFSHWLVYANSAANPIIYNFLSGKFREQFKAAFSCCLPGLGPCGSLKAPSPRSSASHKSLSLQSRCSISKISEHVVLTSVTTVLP
For orientation: inhibition means the relative decrease from the control value, in per cent. In the case of `CC(NCC(=O)Nc1ccccc1C(=O)NC1CC1)c1ccccc1Cl` (stereo not given), the inhibition was 29.4% (active).
To `CN(c1ccccc1)S(=O)(=O)c1ccc(C(=O)N2CCN(c3ccccc3Cl)CC2)cc1` belongs 9.4% (inactive); to `Cc1cccn2c(=O)c3cc(C#N)c(=NC(=O)c4cccnc4)n(CC4CCCO4)c3nc12` (stereo not given), 123% (active).
To `CCCCOc1ccc(C(=O)NCC(=O)OCC(=O)c2c(N)n(C)c(=O)n(C)c2=O)cc1` belongs 4.34% (inactive).
To `COc1ccc(C(=O)Nc2cc(S(=O)(=O)N3CCCC3)ccc2Cl)cc1` belongs 16.2% (inactive); to `O=C(Cn1cnc2ccccc2c1=O)NNC(=O)c1ccccc1F`, 6.41% (inactive); to `Cc1c(C(=O)Nc2cccc(S(=O)(=O)N3CCOCC3)c2)oc2ccccc12`, 24.2% (inactive).
On to `COc1ccccc1N1CCN(C(=O)c2cc3c(-c4ccc(Cl)cc4)nn(C)c3s2)CC1`, for which the inhibition was 2.56% (inactive).
As to `Cc1noc(C)c1S(=O)(=O)N(C)C[C@H]1Oc2c(NC(=O)Nc3ccc4c(c3)OCO4)cccc2C(=O)N([C@H](C)CO)C[C@@H]1C`, the inhibition was 2.76% (inactive).
To `Cc1ccc(S(=O)(=O)NCC(C)NS(C)(=O)=O)cc1` (stereo not given) belongs 4.32% (inactive); to `CCCCOc1ccc(N(CC(=O)NC(C)C)C(=O)CCC(=O)Nc2ccccn2)cc1`, 4.64% (inactive).
To `COc1ccc(S(=O)(=O)N2CCN(CC(=O)N3CCOCC3)CC2)cc1OC` belongs 7.86% (inactive); to `O=C1c2ccccc2C(=O)c2c1cccc2N1CCN(C/C=C/c2ccccc2)CC1`, 20.4% (inactive); to `Cc1ccc2cccc(O)c2[n+]1[O-]`, 53.1% (active).
With `CC(=O)Nc1ccc(S(=O)(=O)NCC(=O)OCC(=O)c2ccc[nH]2)cc1`, the inhibition was 7.15% (inactive).
In the case of `COc1cccc(CC2(CO)CCCN(CC3=Cc4cc(OC)ccc4OC3)C2)c1` (stereo not given) it was 25.7% (inactive).
Consider `COc1ccc(C2=Nn3c(nnc3-c3ccccc3OC)SC2)cc1OC1CCCC1`, for which the inhibition is 11.2% (inactive).
To `COc1ccc(CCNC(=O)/C(C#N)=C2\N=C(NC(=O)c3cccs3)c3ccccc32)cc1` belongs 110% (active).
Consider `Cc1ccc(C(=O)OCc2nc(N)nc(Nc3ccccc3C)n2)cc1`, for which the inhibition was -2.57% (inactive).
In the case of `CCC(C(=O)NCc1ccc(OC)cc1)n1nc(C)n2c(cc3occc32)c1=O` (stereo not given), the inhibition was 9.82% (inactive).
Regarding `O=C(Cn1cc(C(F)(F)F)ccc1=O)Nc1ccc2c(c1)OCCO2`, the inhibition was 1.4% (inactive).
In the case of `CC(=O)O[C@H]1c2ccccc2-c2ccccc2[C@@H]1OC(C)=O` it was 1.8% (inactive); in that of `CN(CC(=O)NCCc1ccc(S(N)(=O)=O)cc1)CC(=O)Nc1ccc(Cl)cc1`, 3.5% (inactive); in that of `Cc1n[nH]c(=O)c2c(NC(=O)COC(=O)c3ncc(Cl)c(Cl)c3Cl)oc(C)c12`, 52.6% (active).
For the compound `C=CC(COCc1ccccc1)N(CC(=O)OC)S(=O)(=O)c1cc(Br)ccc1OC` (stereo not given), the inhibition was 20.4% (inactive).
For the compound `CN1C(=O)/C(=N/OC(=O)c2ccccc2Br)c2ccccc21`, the inhibition was 14% (inactive).
In the case of `CCn1c(SCC(=O)c2ccc3ccccc3c2)nnc1-c1cccs1` it was 79.6% (active); in that of `CC(=O)NC(CC(=O)Nc1ccc(S(=O)(=O)N2CCOCC2)cc1)c1ccccc1` (stereo not given), 6.07% (inactive).
With `O=C(OCC(=O)N1CCCCCC1)c1ccc(Br)c(S(=O)(=O)N2CCOCC2)c1`, the inhibition was 7.11% (inactive).
In the case of `CC(=O)Oc1ccc(C(C)=O)c2c1OCCO2` it was 88.7% (active); in that of `CC1CCCCC1NC(=O)Cn1c(=O)cnc2ccccc21` (stereo not given), 7.4% (inactive).
Regarding `COc1cccc(N2CCN(C(=O)C3CCCN(S(=O)(=O)c4cnc[nH]4)C3)CC2)c1` (stereo not given), the inhibition is 4.15% (inactive).
With `O=C(NCCC1=CCCCC1)c1ccc(-n2cncn2)cc1`, the inhibition was 2.77% (inactive).
As for `O=C(COc1ccc(F)cc1Br)NCC1COc2ccccc2O1` (stereo not given), the inhibition is 7.79% (inactive).
To `COc1cccc(-c2sc3ccc(OC)cc3c2-c2ccc(OCCN3CCCCC3)cc2)c1` belongs 3.65% (inactive).
For `CCc1ccccc1NC(=O)c1ccc2snnc2c1`, the inhibition was 19.6% (inactive).
To `COc1cc(NC(=O)Nc2ccc(C)cc2)cc([N+](=O)[O-])c1` belongs 45.8% (active); to `O=C(NCCCN1CCOCC1)c1cn(-c2ccccc2)nc1-c1ccc(F)cc1`, 1.24% (inactive); to `CCN([C@H](CO)C(C)C)S(=O)(=O)c1ccccc1Br`, 8.87% (inactive).
For `COc1ccc(CCNC(=O)c2cc3sccc3n2C)cc1OC`, the inhibition is 20.4% (inactive).
`O=C(CSc1nc2ccccc2c(=O)n1Cc1ccc(F)cc1)NCC1CCCO1` (stereo not given): the inhibition is 4.49% (inactive).
`Cc1cccc(N2O[C@H]3C=CC2CCCC3)n1`: the inhibition is 3.41% (inactive).
To `COc1ccccc1N(CC(=O)Nc1ccc(C)cc1Cl)S(=O)(=O)c1cccs1` belongs 9.45% (inactive).
To `CC(C)COc1ccc(C(=O)NNC(=O)CCC(=O)c2cccs2)cc1` belongs 2.01% (inactive); to `CN1CN(C)c2ccc([N+](=O)[O-])c3cccc1c23`, 44.5% (active); to `Cc1scc(C(=O)NNC(=S)NCc2ccccc2)c1C`, 11.1% (inactive).
Regarding `Cc1cccc(N=Nc2c(C)[nH]n(-c3ccccc3)c2=O)c1`, the inhibition was 6.48% (inactive).
In the case of `O=C(Nc1cccc(S(=O)(=O)NC2=NCCC2)c1)c1ccc(F)cc1F` it was 3.06% (inactive).
`O=C(NN=C1CCC(=NNC(=O)c2cccnc2)CC1)c1cccnc1`: the inhibition was 1.73% (inactive).
To `Cc1c(NC(=O)C(C)Oc2cccc(Cl)c2)c(=O)n(-c2ccccc2)n1C` (stereo not given) belongs 16% (inactive).
For the compound `CC(C)(C)c1cc(C(=O)N/N=C/c2ccc([N+](=O)[O-])s2)n[nH]1`, the inhibition is 56.3% (active).
To `O=C(COC(=O)/C=C/c1cccc(Cl)c1)NCc1cccs1` belongs 5.6% (inactive).
To `O=C(NC(Nc1nc2ccc([N+](=O)[O-])cc2s1)(C(F)(F)F)C(F)(F)F)c1ccccc1` belongs 89.4% (active); to `COc1ccc(CCNC(=O)COC(=O)Cc2ccccc2F)cc1`, 2.3% (inactive).
To `C[C@H]1CN([C@@H](C)CO)C(=O)Cc2cc(NC(=O)Cc3ccccc3)ccc2O[C@H]1CN(C)S(=O)(=O)c1cccs1` belongs 8.68% (inactive).
